Measured values: PubChem BioAssay (EPA / NIEHS)
Activity calls are given as the source filed them. The calls were made as follows: active = hit-call score of the fitted dose curve at least 0.9, where 1 is the maximum; inactive = score below 0.9.

Experiments:
Details in all cases: mRNA level, 48 h; actives raise or lower the signal
[1] = read-out: sulfotransferase 2A1 (SULT2A1), SULT2A1 (gene 6822); test: LTEA_HepaRG_SULT2A1: Life Technologies and Expression Analysis (LTEA) Assay for sulfotransferase 2A1 (SULT2A1) using HepaRG (AID 2283531)
How it was run: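 Expression change of SULT2A1, by qRT-PCR with three housekeeping-gene normalization, was scored bidirectionally versus DMSO. Cells: differentiated HepaRG, dosed in duplicate for 48 h across 8 points, highest 100 µM, half-log dilution, 0.5% DMSO.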

[2] = read-out: Transforming Growth Factor (TGFA), TGFA (gene 7039); test: LTEA_HepaRG_TGFA: Life Technologies and Expression Analysis (LTEA) Assay for Transforming Growth Factor (TGFA) using HepaRG (AID 2283532)
How it was run: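 Differentiated human HepaRG cells, plated 48 h then switched to serum-free induction medium, were exposed in duplicate for 48 h to 8-point half-log series from 100 uM in 0.5% DMSO. TGFA mRNA measured by qRT-PCR, normalized to ACTB/GAPDH/POLR2A, bidirectional fit versus DMSO.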

[3] = read-out: Transforming Growth Factor (TGFB1), TGFB1 (gene 7040); test: LTEA_HepaRG_TGFB1: Life Technologies and Expression Analysis (LTEA) Assay for Transforming Growth Factor (TGFB1) Transporter using HepaRG (AID 2283533)
How it was run: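 TGFB1 transcript measured by qRT-PCR with normalisation to three housekeeping genes (ACTB, GAPDH, POLR2A); human HepaRG line treated in duplicate for 48 hr with an 8-point series topping at 100 uM, 0.5% DMSO vehicle, bidirectionally fitted.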

TIMP1, TIMP1 (gene 7076) = test: LTEA_HepaRG_TIMP1: Life Technologies and Expression Analysis (LTEA) Assay for TIMP1 using HepaRG (AID 2283534)
How it was run: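 Bidirectional change in TIMP1 transcript versus 0.5% DMSO, measured by TaqMan qRT-PCR with three housekeeping genes for normalization. HepaRG human liver cells dosed 48 h in duplicate, top concentration 100 uM with half-log dilutions.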

[4] = read-out: Thyroid Hormone Responsive (THRSP), THRSP (gene 7069); test: LTEA_HepaRG_THRSP: Life Technologies and Expression Analysis (LTEA) Assay for Thyroid Hormone Responsive (THRSP) using HepaRG (AID 2283536)
How it was run: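 Differentiated human HepaRG cells were exposed in duplicate for 48 h in serum-free induction medium to eight concentrations (top 100 uM, half-log steps, 0.5% DMSO). Expression was quantified by TaqMan qRT-PCR, normalized to ACTB, GAPDH and POLR2A, with bidirectional fitting against DMSO.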

[5] = read-out: Cellular tumor antigen p53 (Homo sapiens) (UniProt P04637); test: LTEA_HepaRG_TP53: Life Technologies and Expression Analysis (LTEA) Assay for Tumor Protein P53 (TP53) using HepaRG (AID 2283537)
How it was run: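 HepaRG, 48 h exposure, top 100 uM, half-log 8-point, 0.5% DMSO vehicle, duplicates. Read: TP53 mRNA by TaqMan qRT-PCR, normalised to ACTB/GAPDH/POLR2A; bidirectional fit vs DMSO.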

[6] = read-out: UDP glucuronosyltransferase (UGT1A1), UGT1A1 (gene 54658); test: LTEA_HepaRG_UGT1A1: Life Technologies and Expression Analysis (LTEA) Assay for UDP glucuronosyltransferase (UGT1A1) using HepaRG (AID 2283538)
How it was run: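 Readout is UGT1A1 transcript level by qRT-PCR, normalized to three housekeeping genes, after 48 h chemical treatment of HepaRG cells. Concentrations ran from 100 uM down in half-log steps with 0.5% DMSO, and gain or loss relative to DMSO was fitted.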

[7] = read-out: UDP glucuronosyltransferase (UGT1A6), UGT1A6 (gene 54578); test: LTEA_HepaRG_UGT1A6: Life Technologies and Expression Analysis (LTEA) Assay for UDP glucuronosyltransferase (UGT1A6) using HepaRG (AID 2283539)
How it was run: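 Expression was quantified by TaqMan qRT-PCR on Fluidigm arrays with ACTB/GAPDH/POLR2A normalization and bidirectional fitting against 0.5% DMSO. HepaRG cells (~100,000/well) were treated in duplicate for 48 h at eight half-log concentrations up to 100 uM in serum-free induction medium.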

[8] = read-out: X-box binding protein 1 (XBP1), XBP1 (gene 7494); test: LTEA_HepaRG_XBP1: Life Technologies and Expression Analysis (LTEA) Assay for X-box binding protein 1 (XBP1) using HepaRG (AID 2283540)
How it was run: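 XBP1 transcript by qRT-PCR (housekeeping-normalized: ACTB, GAPDH, POLR2A) after 48 h chemical treatment of HepaRG cells, 8-point half-log series topping at 100 uM, vehicle 0.5% DMSO. Gain and loss of signal fitted relative to DMSO.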

Measured: AC50

Sequence of Cellular tumor antigen p53 (Homo sapiens) (P04637 whole entry, looked up): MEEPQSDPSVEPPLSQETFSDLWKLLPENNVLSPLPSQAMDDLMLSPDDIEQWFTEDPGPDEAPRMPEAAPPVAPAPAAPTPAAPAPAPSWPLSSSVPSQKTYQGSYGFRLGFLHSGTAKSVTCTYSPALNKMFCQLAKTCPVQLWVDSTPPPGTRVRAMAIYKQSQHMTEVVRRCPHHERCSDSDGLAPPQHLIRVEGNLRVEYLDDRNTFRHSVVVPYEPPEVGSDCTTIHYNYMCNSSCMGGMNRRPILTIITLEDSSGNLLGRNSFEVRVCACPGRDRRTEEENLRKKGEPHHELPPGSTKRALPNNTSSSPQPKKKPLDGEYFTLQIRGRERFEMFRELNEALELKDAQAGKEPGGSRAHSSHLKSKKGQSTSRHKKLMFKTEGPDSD

COC(=O)c1c(C(F)F)nc(C(F)(F)F)c(C2=NCCS2)c1CC(C)C
active: [6] 5.73 µM
inactive: all other assays above

COCC(C)N(C(=O)CCl)c1c(C)csc1C (stereo unspecified)
active: [6] 22.2 µM
inactive: all other assays above

CC(C)C1(C)N=C(c2ncccc2C(=O)O)NC1=O (stereo unspecified)
inactive: all assays above

CNC(=O)N(C)c1nnc(C(C)(C)C)s1
inactive: all assays above

CC1(C)C(C=C(Cl)Cl)C1C(=O)OC(C#N)c1cccc(Oc2ccccc2)c1 (stereo unspecified)
active: [6] 17.3 µM
inactive: all other assays above

CCCCC(C#N)(Cn1cncn1)c1ccc(Cl)cc1 (stereo unspecified)
active: [3] 50 µM | [4] 25 µM | [6] 12.2 µM
inactive: all other assays above

CN/C(=N\[N+](=O)[O-])NCc1cnc(Cl)s1
active: [4] 50 µM | [6] 50 µM
inactive: all other assays above

CCOc1nc(C(Cl)(Cl)Cl)ns1
inactive: [1] | TIMP1, TIMP1 (gene 7076) | [6] | [7]
active: [2] 1.14 µM | [3] 0.687 µM | [4] 1.06 µM | [5] 1.01 µM | [8] 0.83 µM

COc1cc(Cl)c(OC)cc1Cl
active: [6] 2.69 µM
inactive: all other assays above
